This is an account of results in PubChem BioAssay (EPA / NIEHS).

Read-out in test [1]: sulfotransferase (SULT2A), SULT2A1 (gene 6822)
As to the kind of experiment: CLD_SULT2A_48hr: CellzDirect (CLD) Gene Expression Assay for sulfotransferase (SULT2A) at 48 hours (AID 2283710).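 Note: hits raise SULT2A1 transcript above the 0.2% DMSO vehicle baseline.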 The gist of the method:
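Primary human hepatocytes (two donor preparations) dosed daily for two days with chemicals at multiple concentrations, vehicle 0.2% DMSO; SULT2A1 mRNA induction at 48 h by quantitative nuclease protection assay, chemiluminescent read-out, fitted for gain of signal versus DMSO.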

Read-out in test [2]: HMG-CoA synthase (HMGCS2), HMGCS2 (gene 3158)
As to the kind of experiment: CLD_HMGCS2_48hr: CellzDirect (CLD) Gene Expression Assay for HMG-CoA synthase (HMGCS2) at 48 hours (AID 2283711). The procedure, abridged: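 Primary human hepatocytes from two donors dosed daily for two days, 0.2% DMSO vehicle. HMGCS2 mRNA measured 48 h after dosing by quantitative nuclease protection assay with chemiluminescent read-out; induction fitted relative to DMSO, cytotoxicity flagged by microscopy.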

The nature of test [3]: STM_H9_OrnithineISnorm_perc: Stemina devTOX quickPredict H9 human embryonic stem cell (hESC)-based Assay for Ornithine (ORN) Metabolite Biomarker, Normalized (AID 2283712; active = hit-call score of the fitted dose curve at least 0.9, where 1 is the maximum; inactive = score below 0.9;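 note: ornithine released into spent medium during last day measured by mass spectrometry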). The procedure, abridged: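 Undifferentiated pluripotent H9 hESCs were exposed to compound for 72h, with media and compound replaced every 24h. Ornithine in final 24-h conditioned media was measured by UPLC-HRMS, normalized to 13C-labeled spike-in standard and to median 0.1% DMSO control.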

The nature of test [4]: STM_H9_CystineISnorm_perc: Stemina devTOX quickPredict H9 human embryonic stem cell (hESC)-based Assay for Cystine (CYSS) Metabolite Biomarker, Normalized (AID 2283713; active = hit-call score of the fitted dose curve at least 0.9, where 1 is the maximum; inactive = score below 0.9). The gist of the method: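 Undifferentiated H9 hESCs were exposed to compound for 72h, with medium and compound replaced every 24h. Final-24h conditioned medium was deproteinized and analyzed by UPLC-HRMS. Cystine EIC area was normalized to spiked C13 standard and 0.1% DMSO median.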

A short description of test [5]: STM_H9_OrnCyssISnorm_ratio: Stemina devTOX quickPredict H9 human embryonic stem cell (hESC)-based Assay for Ornithine (ORN):Cystine (CYSS) Ratio (AID 2283714). The gist of the method:
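Undifferentiated H9 hESCs were exposed to compound for 72h with media and chemical replaced every 24h. Final 24-h conditioned media were deproteinized and analysed by UPLC-HRMS. ORN and CYSS peak areas were normalized to C13 internal standards and the ratio taken versus 0.1% DMSO.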

Test [6] in a line: Tanguay_ZF_120hpf_ActivityScore_legacy: (Legacy) Oregon State University Tanguay Lab 120 Hour Post-fertilization zebrafish Assay Score for Activity (AID 2283742).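 For AC50: static exposure from 6 hpf until 120 hpf at 28 °C.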 The gist of the method: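 Tropical 5D wild-type zebrafish embryos, dechorionated with pronase at 4 hpf, were exposed singly from 6 hpf to 120 hpf statically at 28C in 0.64% DMSO. Malformations and mortality were scored as binary by brightfield, with the activity score combining 18 morphology components.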

Read-out in test [7]: glucuronosyltransferase (UGT1A1), UGT1A1 (gene 54658)
The test can be described thus: CLD_UGT1A1_48hr: CellzDirect (CLD) Gene Expression Assay for glucuronosyltransferase (UGT1A1) at 48 hours (AID 2283709).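 Note: actives increase expression relative to DMSO so potency refers to induction.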 The procedure, abridged: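 Human primary hepatocytes dosed daily for two days (0.2% DMSO vehicle), harvested at 48 h. UGT1A1 mRNA induction measured by quantitative nuclease protection assay with chemiluminescence; gain of signal versus DMSO; cytotoxicity flagged from morphology.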

Test [8] in a line: CEETOX_H295R_MTT_cell_viability: Viability Assessment in the CeeTox HT-H295R MTT Assay (AID 2283718; active = hit-call score of the fitted dose curve at least 0.9, where 1 is the maximum; inactive = score below 0.9). The procedure, abridged:
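H295R cells prestimulated 48 h with 10 uM forskolin, then exposed 48 h to test chemical (0.1% DMSO final). Viability by MTT (0.5 mg/ml, 4 h, 37 C), absorbance 570/650 nm; percent change versus DMSO, bidirectional fit.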

The target of test [9] is Luciferin 4-monooxygenase (Photinus pyralis) (UniProt P08659). As to the kind of experiment: CCTE_Simmons_QuantiLum_inhib_2: CCTE's Firefly Luciferase Inhibition Assay, Simmons Lab (AID 2283767). The procedure, abridged:
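Recombinant firefly luciferase (5 ng/well, 200 mM potassium phosphate with 1 mg/ml BSA) was exposed to 8 concentrations from 5 nM to 87.5 uM (final, 0.5% DMSO) for 30 min at 37C in the dark. Loss of luminescence versus DMSO was read after injecting D-luciferin/ATP-analogue reagent.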

Test [10] concerns chicken Androgen Receptor (AR), gene 422165. As to the kind of experiment: ATG_chAR_XSP1: Attagene TRANS-FACTORIAL Multi-Species (XSP1) HepG2 Assay for chicken Androgen Receptor (AR) (AID 2283768). The gist of the method:
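HepG2 cells transiently transfected with multiplexed GAL4-UAS reporter units expressing chimeric chicken AR-Gal4; 3 nM 6-alpha-fluorotestosterone for partial AR stimulation; 24 h after dosing, reporter mRNA by RT-PCR and capillary electrophoresis, gain-of-signal versus DMSO.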

The nature of test [11]: ArunA_CellTiter_hNC: Viability Assessment in the ArunA Biomedical's Oris Neural Crest (hNC) Cell Migration Assay (AID 2283752). The procedure, abridged: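 Human H9-derived neural crest stem cells were plated at 60,000 per well on Matrigel in growth medium with LIF and bFGF, incubated 16 h at 37C, then exposed to chemical for 72 h. Viability was read with CellTiter Aqueous One as loss of signal versus DMSO.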

The nature of test [12]: ArunA_CellTiter_hNP: Viability Assessment in the ArunA Biomedical's Oris Neural Crest (hNC) Cell Migration Assay (AID 2283753). The gist of the method:
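H9-derived hNP1 neuroprogenitors, 60,000/well on Matrigel, cultured 16 h, then 72 h chemical exposure in test medium. Cell titer via CellTiter Aqueous One; positive-direction fit vs DMSO.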

A short description of test [13]: ArunA_Migration_hNP: ArunA Biomedical's Oris Neuroprogenitor (hNP) Cell Migration Assay (AID 2283754). The gist of the method:
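Human H9-derived hNP1 neuroprogenitors on Matrigel with LIF/bFGF, plated around seeding stoppers for 16 h at 37C; stoppers removed at start of 72 h chemical exposure. Calcein-AM staining, fluorescence 494/517 nm in detection zone; loss-of-signal vs DMSO; cytochalasin D control.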

The nature of test [14]: ArunA_Migration_hNC: ArunA Biomedical's Oris Neural Crest (hNC) Cell Migration Assay (AID 2283755). The gist of the method: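 Human H9-derived neural crest stem cells, 60,000/well on Matrigel, 16 h at 37C, then 72 h chemical exposure after seeding-stopper removal. Migration into detection zone read as calcein-AM fluorescence (ex494/em517), relative to DMSO.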
Test [15] is described as follows: ArunA_NOG_NucleusCount: ArunA Biomedical's Neurite Outgrowth (NOG) Assay for Nucleus Count (AID 2283756). The procedure, abridged: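 Human H9-derived differentiated neurons were exposed for 48 h right after seeding. Hoechst-stained nuclei gated by size and intensity were counted by automated high-content imaging as viable neurons. Loss of signal vs DMSO.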
A short description of test [16]: ArunA_NOG_NeuritesPerNeuron: ArunA Biomedical's Neurite Outgrowth (NOG) Assay for Neurites Per Neuron (AID 2283758). The procedure, abridged: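 Differentiated human H9-derived neurons exposed to chemicals for 48 h from seeding, then stained with Hoechst and βIII-tubulin/DyLight 488. Automated imaging counted neurites (processes >10 um) per valid neuron; loss of signal versus DMSO scored.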

Values joined by “and” are separate entries in the source; they are usually repeats but may differ in a detail not shown here. Equal values may be shown once. Results filed as inconclusive are left out. More than one record can exist for a structure, and the calls need not agree. Active and inactive are the calls of the source. Rule for the calls, unless noted: active = hit-call score of the fitted dose curve at least 0.9, where 1 is the maximum; inconclusive = response in the unintended direction; inactive = score below 0.9.

Sequence of Luciferin 4-monooxygenase (Photinus pyralis) (P08659 whole entry, looked up): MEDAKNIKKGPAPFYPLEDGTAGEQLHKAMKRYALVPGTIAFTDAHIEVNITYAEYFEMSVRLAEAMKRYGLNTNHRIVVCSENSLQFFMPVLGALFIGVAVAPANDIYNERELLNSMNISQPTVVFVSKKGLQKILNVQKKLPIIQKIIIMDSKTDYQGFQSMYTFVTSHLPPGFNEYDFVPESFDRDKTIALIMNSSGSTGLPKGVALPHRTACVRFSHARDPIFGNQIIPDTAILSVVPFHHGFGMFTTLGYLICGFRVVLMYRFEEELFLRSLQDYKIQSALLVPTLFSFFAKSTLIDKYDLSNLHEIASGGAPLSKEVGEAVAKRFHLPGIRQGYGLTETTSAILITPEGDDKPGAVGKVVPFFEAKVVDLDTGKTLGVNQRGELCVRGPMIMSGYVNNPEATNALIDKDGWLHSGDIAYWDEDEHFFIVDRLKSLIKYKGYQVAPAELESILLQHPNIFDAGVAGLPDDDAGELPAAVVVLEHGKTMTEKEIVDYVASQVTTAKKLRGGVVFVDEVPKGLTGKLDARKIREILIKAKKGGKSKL

One may read the AC50 as the midpoint of the concentration-response curve, whichever way the signal moves. In the case of `Cc1nn(C)c(Oc2ccccc2)c1C=NOCc1ccc(C(=O)OC(C)(C)C)cc1`, the molecule was called inactive in test [1] and in [2]. Moreover, the half-maximal activity concentration (AC50) in test [3] was 0.0118 µM (active); in test [4] it was 0.128 µM (active); in [5] it was 0.0589 µM (active); in test [6], 2.45 µM (active).

On to `CCCOC(=O)NCCCN(C)C`, for which the result in test [7], in test [1], in test [2] and in [6] was inactive.

For `c1ccc(Nc2ccccc2)cc1`, the values for the AC50 in test [1] and in test [6] were 3.48 µM (active) and 30.3 µM (active), respectively. The result in test [2], in [8] and in test [9] was inactive.

With `CCOC(=O)[C@H](C)Oc1ccc(Oc2nc3ccc(Cl)cc3o2)cc1`, the result in test [1] and in [2] was inactive.

On to `CC1(C)C(C=C(Cl)Cl)C1C(=O)OCc1cccc(Oc2ccccc2)c1` (stereo not drawn), for which the call in test [1], in test [8] and in test [10] was inactive.

Regarding `COc1c(Cl)ccc(Cl)c1C(=O)O`, the result in test [1] and in [6] was inactive. Moreover, the AC50 in test [2] is 0.00707 µM (active).

With `CC(C)(C)[C@@H](O)[C@@H](Cc1ccc(Cl)cc1)n1cncn1`, the molecule was called inactive in test [1], in test [2], in test [3], in test [4], in [8] and in test [6]. Also, in [5], the AC50 is 88.7 µM (active).

As for `CCC(C)OC(=O)N1CCCCC1CCO` (stereo not drawn), the molecule was called inactive in test [1], in test [2] and in test [6].

For `COC(=O)c1ccc(I)cc1S(=O)(=O)NC(=O)Nc1nc(C)nc(OC)n1`, the call in [7], in [1], in [3], in [4] and in [6] was inactive.

With `CCC(O)=C1C(=O)CC(C(=O)O)CC1=O` (stereo not drawn), the result in test [1] and in test [2] was inactive.

As to `COC(=O)c1ccccc1C(=O)O`, the result in test [1], in test [2], in test [4], in [5], in test [8] and in [6] was inactive. The half-maximal activity concentration (AC50) in [3] is 0.00297 µM (active).

For `CCCCC(CC)CN1C(=O)C2C3C=CC(C3)C2C1=O` (stereo not drawn), in [1], the half-maximal activity concentration (AC50) was 20 µM (active). Also, the outcome in [8] and in test [6] was inactive.

Consider `COC(=O)CSc1cc(N=c2sc(=O)n3n2CCCC3)c(F)cc1Cl`, for which the molecule was called inactive in test [1] and in test [6]. For the same molecule, the concentration at half-maximal activity (AC50) in [3] is 78.8 µM (active); in test [4], 83 µM (active); in [5] it was 80 µM (active).

For the molecule `CC(C)(c1ccc(O)cc1)c1ccc(O)cc1`, the call in test [1], in test [4], in test [5], in test [8], in [11] and in [12] was inactive. Moreover, the result in test [13], in test [14], in [15], in [16] and in test [9] was inactive. Besides, the AC50 in test [3] was 67.3 µM (active); in test [6], 45 µM (active) and 33.6 µM (active) and 35.6 µM (active).

Turning to `CCCOC(=O)c1ccc(C(=O)OCCC)nc1`, the call in test [1] and in test [9] was inactive. Moreover, the AC50 was 0.269 µM (active) in test [2] and 3.83 µM (active) in test [6].

Consider `CCCCOC(=O)C(C)Oc1ccc(Oc2ccc(C(F)(F)F)cn2)cc1` (stereo not drawn), for which the outcome in [1], in [3], in test [4], in test [5] and in [6] was inactive. For the same molecule, the AC50 in [2] was 0.263 µM (active).
